# KinaseGlo FLuc: Counterscreen for Luciferase (Kinase-Glo TM) Inhibition | Luciferin 4-monooxygenase (Photuris pensylvanica), Q27757 | Kinase-Glo luciferase, ATP luminescence, 8 min | Potency, µM (titrated, usually from 38.3 µM), for the others: top-dose activity change, negative = inhibition, actives largely listed as inhibitors | actives 0.28% (n = 200,000) | AID 1379, 2008; note: % is set by controls: 0 for no effect and ±100 for the full control effect; nearly all actives have a fitted effect of over 60% in size
#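 Light output from Kinase-Glo luciferase with luciferin and 10 uM ATP in 50 mM imidazole pH 7.2, KCl, MgCl2, Tween 20, BSA; compound pin-delivered, 8-min ambient incubation, then luminescence read.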
# Rab9 prom act: qHTS Assay for Rab9 Promoter Activators; Potency, µM (doses to about 9.22 µM), without a hit: at the top dose activation, negative = inhibition, hits mostly activators; Huh7 Rab9 promoter-luciferase reporter, luminescence, 24 h; actives 2.8% (n = 320,000); note: % of control where 0% means no effect; nearly all actives have a fitted effect of over 60% in size
#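 Huh7 cells stably carrying a Rab9 promoter-luciferase reporter, 1500 cells per well in OP-MEM I with 10% FBS, treated with compound 24 hours at 37C. Luciferase activity read by luminescence after 10 minutes with Amplite reagent.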
# SMN2 splice up: qHTS Assay for Enhancers of SMN2 Splice Variant Expression | AID 1458, 2008 | Potency, µM (top dose mostly 46.1 µM), inactives show at the top dose activity change, positive = activation, actives largely listed as activators | actives 2.8% (n = 210,000) | HEK293 SMN2-luciferase splicing reporter, luminescence, 30-36 h; note: % of control where 0% means no effect; nearly all actives have a fitted effect of over 55% in size
#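 HEK293 cells carry an SMN2 minigene-luciferase reporter in which exon 7 inclusion puts luciferase in frame. Cells were seeded at 2000 cells/well, attached for 10-12 hours, then exposed to compounds for 30-36 hours at 37C before ONE-Glo luminescence.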
# NPC1 prom act: qHTS Assay for NPC1 Promoter Activators; AID 485313, 2010; Huh7 NPC1 promoter luciferase reporter, 24 h; Potency, µM (top dose mostly 9.22 µM), without a hit: top-dose activation, hits mostly activators; actives 2.4% (n = 320,000); note: % of control where 0% means no effect; nearly all actives have a fitted effect of over 60% in size
#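 Huh7 reporter cells (NPC1 promoter driving luciferase) are dosed with compound for 24 h at 37 °C, 5% CO2; luciferase detection reagent is then added and luminescence measured after 10 min at ambient temperature.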
# ELG1 genotox: qHTS screen for small molecules that induce genotoxicity in human embryonic kidney (HEK293T) cells expressing luciferase-tagged ELG1; Potency, µM (series often up to 46 µM), without a hit: at the top dose activity change, positive = activation, actives largely listed as activators; HEK293T ELG1-luciferase reporter, luminescence, 16 h; actives 1.3% (n = 330,000); note: % of control where 0% means no effect; nearly all actives have a fitted effect of over 60% in size
#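 Screening used a luciferase reporter fused to human ELG1 in HEK293T cells. Luminescence was read on a CCD plate imager after 16 hr exposure and 30 min ONE-Glo incubation.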
# FLuc counter: qHTS profiling assay for firefly luciferase inhibitor/activator using purifed enzyme and Km concentrations of substrates (counterscreen for miR-21 project); Luciferin 4-monooxygenase (Photinus pyralis), P08659; purified FLuc, Km substrates, luminescence inhibition; Potency, µM (titrated, usually from 57.5 µM), without a hit: at the top dose activity change, negative = inhibition, actives largely listed as inhibitors; actives 6.9% (n = 360,000); AID 588342, 2011;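 note: plate controls were vehicle for no effect and reference inhibitor for full effect; nearly all actives have a fitted effect of over 55% in size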
# Target sequence (P08659 whole entry, looked up): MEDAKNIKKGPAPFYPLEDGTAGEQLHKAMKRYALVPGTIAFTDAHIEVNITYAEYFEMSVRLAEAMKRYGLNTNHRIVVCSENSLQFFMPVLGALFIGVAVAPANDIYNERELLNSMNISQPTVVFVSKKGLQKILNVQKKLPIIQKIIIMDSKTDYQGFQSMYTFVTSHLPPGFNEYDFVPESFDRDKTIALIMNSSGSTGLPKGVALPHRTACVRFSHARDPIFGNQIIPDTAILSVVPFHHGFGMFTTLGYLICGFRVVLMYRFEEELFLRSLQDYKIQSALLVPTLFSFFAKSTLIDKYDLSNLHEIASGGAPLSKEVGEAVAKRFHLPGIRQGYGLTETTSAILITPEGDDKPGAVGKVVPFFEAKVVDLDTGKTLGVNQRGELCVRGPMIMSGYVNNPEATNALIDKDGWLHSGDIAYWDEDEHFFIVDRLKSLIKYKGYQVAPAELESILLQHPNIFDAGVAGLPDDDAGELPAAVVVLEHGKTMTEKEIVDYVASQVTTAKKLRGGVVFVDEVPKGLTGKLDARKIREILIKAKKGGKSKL
#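 Purified P. pyralis luciferase (10nM final) with 10uM D-luciferin and 10uM ATP (Km levels) in 50mM Tris acetate pH 7.5, 10mM Mg acetate, 0.01% Tween-20, 0.05% BSA; qHTS 6-point titration, ~60 µM downward; luminescence read.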
# * = called active by the depositor; ? = inconclusive; nt = no result given; ! = not confirmed by another sample; [ ] = dose if it differs, or a comment. In the library only some 7.5% were active in any assay of this set; here they are far more common. Calls come from the whole dose curve; as a rule, active = well fitted curve in the direction sought with a large enough effect; inconclusive = small, poorly fitted or top-dose-only effect, or another doubt; inactive = no such curve, though single readings can be large; an effect the other way counts as inactive or inconclusive. Potency is the fitted concentration of half-maximal effect.
SMILES,KinaseGlo FLuc,Rab9 prom act,SMN2 splice up,NPC1 prom act,ELG1 genotox,FLuc counter
CCOc1ccc(-c2cc(-c3nc(-c4ccc(C)cc4)no3)[nH]n2)cc1,nt,nt,nt,nt,nt,21µM*
O=C(Nc1ccccc1)c1c(F)cccc1F,-9%,-6%,-2%,18%,11%,-16%
Cn1c(=O)c2ncn(CC(=O)Nc3ccc(N4CCOCC4)cc3)c2n(C)c1=O,-5%,-2%,-5%,0%,1%,0%
CN(C)C(=O)c1cn(-c2ccccc2)nc1-c1cc2ccccc2o1,1%,-4%,-9%,-1%,-1%,24µM*
CSc1ncc(Cl)c(C(=O)Nc2ccc(S(=O)(=O)Nc3nccc(C)n3)cc2)n1,nt,1.4µM*,14%,1.8µM*,6.5µM*,11µM*!
O=C(Nc1ccccc1F)N1CCc2ccccc2C1,nt,2.8µM*,nt,1.3µM*,18µM*,15µM*
O=C(O)c1cccc(NC(=O)c2ccccc2NC(=O)c2ccccc2F)c1,nt,13%,nt,-2%,0%,11µM*
O=C1CCCCC1C(=O)c1cn(-c2ccc(Cl)c(Cl)c2)nn1 (stereo unspecified),-2%,24%,14µM*,11%,?,0.85µM*
COc1ccc(CC(=O)N/N=C(\C)c2cccnc2)cc1,nt,3%,nt,-1%,4%,2%
O=C(N/N=C/c1ccc(OCc2ccccc2)cc1)c1cccs1,-2%,?,0%,?,8%,-12%
O=C(OCc1nc2ccccc2s1)c1cc2ccccc2oc1=O,-1%,4%,-2%,11%,?,19µM*
O=c1[nH]cnc2sc(-c3ccccc3)cc12,-7%,?,16%,20%,19%,15µM*
CCOc1cc(/C=N/NC(=O)c2ccc(-c3csc(Nc4ccc(C)cc4)n3)cc2)ccc1OCC(=O)O,1%,2.8µM*,13µM*,3.2µM*,-3%,?
CC(Sc1nnc(C2CC2)n1C)C(=O)Nc1ccc(N2CCOCC2)cc1 (stereo unspecified),nt,3%,nt,1%,0%,1%
O=C(Nc1ccc(F)c(Cl)c1)c1ccc2c(c1)OCO2,nt,1.3µM*,nt,1.8µM*,?,4.8µM*
Cn1c(=O)c2c(ncn2CC(=O)OCC(=O)Nc2ccc(F)cc2F)n(C)c1=O,nt,0%,nt,-5%,4%,nt
N#CCCN1CCN(C(=S)c2ccc(-c3ccc(Cl)c(Cl)c3)o2)CC1,-4%,26%,9%,13%,?,15µM*
CC(=O)Nc1cccc(NC(=O)CCNC(=O)c2ccccc2)c1,nt,1%,nt,-3%,3%,-1%
CCOc1nc(-c2ccc(C)cc2)ccc1-c1noc(-c2cccnc2)n1,0%,-2%,nt,0%,1%,1%
O=C(NCCc1ccccc1)c1c(F)cccc1F,-7%,1.4µM*,nt,1.6µM*,?,17µM*
Cc1cccc(NC(=O)CSc2nc(=O)n(CCN3CCOCC3)c3c2CCC3)c1C,nt,nt,nt,nt,nt,3%
Cc1cccc(-c2noc(-c3cc(C(C)C)[nH]n3)n2)c1,nt,nt,nt,nt,nt,4.8µM*
Cc1ccc(NC(=O)Cn2c(-c3nonc3N)nc3ccccc32)cc1C,nt,nt,10µM*,nt,nt,-18%
CC1=C(c2ccc(C)c(C)c2)S(=O)(=O)N=C1N1CCC(C(=O)N2CCCCC2)CC1,nt,nt,nt,nt,nt,-7%
CC(C)(C)c1ccc(-c2nc(C=O)c3ccccn23)cc1,0%,4%,-14%,2%,1%,15µM*
SMILES,KinaseGlo FLuc,Rab9 prom act,SMN2 splice up,NPC1 prom act,ELG1 genotox,FLuc counter
C[C@H](CO)N1C[C@H](C)[C@@H](CN(C)C(=O)NC2CCCCC2)Oc2c(NC(=O)C3CCCCC3)cccc2C1=O,nt,nt,nt,nt,0%,nt
CCN(Cc1nc2ccccc2c(=O)[nH]1)C(=O)COc1ccccc1-c1ccccc1,nt,8%,nt,-1%,-4%,1%
COc1ccc(/C=N/NC(=O)c2cccc(COCC(F)(F)C(F)F)c2)cc1,10%,3%,11%,-1%,0%,5.4µM*
CCCCn1c(=O)[nH]c(=O)c2c(C(=O)OCC)cc(-c3ccc(OC(F)F)cc3)nc21,-2%,-11%,12%,2%,?,-1%
Nc1ccccc1C(=O)NNc1c2ccccc2nc2ccccc12,nt,-7%,nt,3%,5%,19µM*
CN(C)c1ccc(N=Cc2cccn2C)cc1,nt,24%,nt,16%,15µM*,3.4µM*
CC(=O)Nc1nc(-c2ccc(Cl)cc2)ns1,2%,4µM*,?,?,17%,11µM*
CNC(=S)SCCOc1ccc(C)cc1,2%,4%,16%,1%,0%,15µM*
CC(C)(C)c1ccc(NC(=O)Nc2ccc(OCC(=O)N3CCOCC3)cc2)cc1,1%,2.2µM*,16µM*,3.2µM*,?,0.48µM*
CNc1nc(-c2ccc3c(c2)CCN3C(=O)CC(C)(C)C)c(C)s1,1%,-2%,nt,-10%,-5%,2%
O=C(COC(=O)/C=C/c1ccc(OC(F)F)cc1)Nc1cccc(S(=O)(=O)N2CCCC2)c1,nt,-7%,nt,0%,9%,19µM*
CCCCOc1ccc2ccccc2c1C=O,-7%,20%,-1%,20%,12%,21µM*
O=C(CSc1cccc2cccc(Cl)c12)NC1=NCCS1,5%,-9%,7%,0%,0%,?
Nc1nc(NCc2ccco2)nc(Nc2ccc(F)cc2)c1[N+](=O)[O-],nt,0%,nt,-3%,2%,0%
COc1cccc(C2C(=O)c3ccccc3C2=O)c1,nt,5%,nt,-8%,2%,27µM*
Cc1ccc(CNC(=O)Cc2c(C)c3cc4c(C)coc4cc3oc2=O)cc1,nt,nt,9%,nt,nt,-3%
Cc1cc(O)ccc1Nc1nc(-c2sc(N)nc2C)cs1,-5%,-8%,-7%,1%,1%,?
O=C1c2ccccc2C(=O)N1CCSc1nncs1,6%,-4%,-5%,-2%,5%,-12%
O=C(Nc1cc(Br)ccc1O)c1cc(-c2cccs2)on1,nt,?,nt,23%,29%,?
COc1cc(/C=N/NC(=O)c2cc3ccccc3[nH]2)ccc1O,nt,7%,nt,2%,-11%,17µM*
